The panel holds about 83,000 compounds, 20% with a hit somewhere; the sample as a whole holds those more often.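 Percent growth is the endpoint: 0 to 100 indicates growth inhibition (40 means 60% inhibition), 0 means no net growth, and negative values indicate cell death.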 Activity calls are given as the source filed them. How the source made its calls: active means growth percent below 10; inactive means the rest.
Test system: MDA-MB-468 breast
Experiment: NCI-60 one-dose screen, 48 h (100 = growth as untreated, 0 = no growth, -100 = all killed)
Conditions: 10 µM unless noted

For CC(C)(C)OC(=O)Nc1ccc2c(c1)C(NC(=O)Nc1cccc(C#N)c1)CC(C)(C)O2 (stereo not drawn), which growth is on record?
The growth was -5.73% (active).

With CC/C=C\C/C=C/C=C1/C(=O)C=C[C@@H]1C/C=C\CCCC(=O)OC as the compound, how does the growth read?
Its growth is 19.8% (inactive).

O=C1NC(=O)c2c1c1c3ccccc3ccc1c1[nH]c3ccccc3c21 was tested. Which growth did it give?
The growth was 7.32% (active).
